# Molecular target: CREB5
# Assay: pooled miR-30 sensor sort-seq; sequence = guide strand
# Details: shRNA
# Also: reference of the scale not given here.
row,Sequence,sensor-assay potency score (higher = more potent)
1,TTAAGTATAGCTTAGCTGCTGC,-0.267
2,TTAGATATCCTTGTGATTCTTT,0.29
3,TTATGTGTTAACAACAACTGTT,-0.0254
4,TTGAACAATGTAATCTGTGTAG,-0.458

# Molecular target: CREG1
# Assay: as above
# Details: shRNA
row,Sequence,sensor-assay potency score (higher = more potent)
1,TTTGTGGATCAAATCCATGTTT,-0.755
2,TTCACCTTGGTCACAGTTCCTG,-0.406
3,ATATTGGTTATATTCAACTTAG,-1.21
4,TCACCTTGGTCACAGTTCCTGA,-0.428
5,TTCTTGCAGAAGTTGGTCTGTG,-0.659
6,TAGAAATAGGGCACGCCGCTGC,-0.314
7,TTTCTTGCAGAAGTTGGTCTGT,0.391
8,TTTGCAATATCCATTTCTGTTT,-1.42
9,TGGTCCACCAAAGTAGTCCAGG,-1.37
10,TCCAATAACAGGTCAACTCTAT,-0.715
11,TTGTGGATCAAATCCATGTTTC,-1.13

# Molecular target: CRIPAK
# Assay: as above
# Details: shRNA
row,Sequence,sensor-assay potency score (higher = more potent)
1,TCGACATGTGTGAGCAGGCGGG,-1.62
2,TATAAAAGGGATCCTTGACATA,-1.08
3,ACCATGAGTAGAATGTACGGTA,-1.4
4,ACCTACAGAACCACCATGCCAG,-1.69
5,TACAGAACCACCATGCCAGGGC,0.653
6,TACGGTAACAGCGTCTGACTCG,-0.0922
7,TCCACATGGGCACATGAGCAGG,-2.25
8,TAACAGCGTCTGACTCGGCCGG,-0.738
9,TTAAAAAGCCACCATGAGTAGA,-1.01
10,TAGAATGTACGGTAACAGCGTC,-0.204
11,ATGTACGGTAACAGCGTCTGAC,-0.866
12,AACAGCGTCTGACTCGGCCGGC,-0.602

# Molecular target: CROT
# Assay: as above
# Details: shRNA
row,Sequence,sensor-assay potency score (higher = more potent)
1,TAGAGGAGTATTTCCAACTTTA,-0.214
2,TTGTCTGAGAAGCTCTGGCGGG,-0.935
3,TAGCATTCGGAATTGATTCATA,-0.712
4,TTTTCTTATATTCTTCTTGATT,-1.35
5,TGATGGTATACGAACATCCAGA,-1.05
6,TTCAAGTGAAGGAACAGGCAGT,0.589
7,TTCATAGCAACAACCAGGGTGT,0.163
8,TATATCTCGTACCTTCTCTGAA,-0.557
9,TTCTAATTGAGTCCCTTCCTTT,-0.88
10,TTTCATAGCAACAACCAGGGTG,0.143
11,TTGTAACATCTTTTGCTGCCGC,-0.495
12,TATACCAGTAAACTACTCTGAA,0.286

# Source: the OligoGym collection
